The campaign covered roughly 320,000 compounds. About 2,200 (0.69%) were called active. The sample holds actives, similar compounds and a random draw of the others, so the mix is not that of the screen.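 How the source made its calls: active means inhibition above the mean of all tested compounds plus 3 SD, cutoff set per campaign (cut at about 30% in these data); inactive means the rest.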

For the assay, the target named is Bcl-2-like protein 1 (Homo sapiens) (UniProt Q07817). Put plainly: Bcl-xL/Bim BH3 interaction blockers – biochemical, fluorescence polarization, HTS, primary screen (AID 2129).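 Further: 0% = DMSO wells and 100% = unlabeled Bim-BH3 peptide competitor; inhibitors lower millipolarization by displacing the labeled peptide.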 The settings on record: GST-Bcl-xL / FITC-Bim BH3 peptide fluorescence polarization; at 10.9 µM; hits give high values. On the technique in general: Fluorescence polarisation rises when a labelled molecule tumbles more slowly, as on binding a larger partner.
Sequence of Bcl-2-like protein 1 (Homo sapiens) (Q07817 whole entry, looked up): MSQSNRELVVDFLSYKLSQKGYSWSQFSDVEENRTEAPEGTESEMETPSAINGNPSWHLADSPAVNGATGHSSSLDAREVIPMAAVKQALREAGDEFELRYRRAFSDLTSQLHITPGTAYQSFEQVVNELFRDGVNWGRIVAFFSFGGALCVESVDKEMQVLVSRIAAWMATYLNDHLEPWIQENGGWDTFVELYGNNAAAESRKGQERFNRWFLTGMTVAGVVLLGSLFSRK
By inhibition is commonly meant the relative decrease from the control value, in per cent. Consider `CC(C)(C)n1ncc2c(=O)n(Cc3ccc(Cl)cc3)cnc21`, for which the inhibition was 4.43% (inactive).

Regarding `COc1ccccc1CCNC(=O)c1c(C)nn(CC(C)C)c1Cl`, the inhibition was 3.1% (inactive).

For `Cc1ccc(NC2CCCN(C(=O)CCC3(C)CC3)C2)cc1C` (stereo not given), the inhibition was 4.16% (inactive).

Take `COc1ccc(N2CC(C(=O)NCCN3C(=O)S/C(=C\c4cccnc4)C3=O)CC2=O)c(OC)c1` (stereo not given): the inhibition was 149% (active).

Turning to `CCOC(=O)C1=C(O)/C(=C/c2ccc(OCC(=O)Nc3ccc(C)cc3)cc2)N=C1C`, the inhibition is -2.9% (inactive).

As for `O=c1[nH]c(-c2ccccc2)c(-c2ccccc2)[nH]1`, the inhibition is 1.54% (inactive).

For the molecule `Cc1ccc(S(=O)(=O)N(Cc2ccc(Cl)cc2)c2ccccc2C(=O)NCc2cccnc2)cc1`, the inhibition is 0.59% (inactive).

As for `CCn1c(SCC(=O)NC2=NCCS2)nnc1C(C)NC(=O)c1ccccc1F` (stereo not given), the inhibition was -1.19% (inactive).

For the molecule `CCNC(=O)Nc1ccc(S(=O)(=O)Nc2cnc(C)nc2C)cc1`, the inhibition was 0.51% (inactive).

As for `O=C(C1=C(O)C(=O)N(Cc2ccccc2)C1c1ccco1)c1ccco1` (stereo not given), the inhibition is 7.06% (inactive).

For `CCCN1C2=C(C(=O)CCC2)C(c2ccc(O)c(Br)c2)C2=C1CCCC2=O`, the inhibition is 37.8% (active).

For the molecule `O=C(Oc1cccc(O)c1)C1CCCCC1`, the inhibition is 1.38% (inactive).

In the case of `CC(=O)c1ccc(-c2ccc(Cn3c(C)nc4cc(N)c(C)nc43)cc2)cc1`, the inhibition is -0.35% (inactive).

Regarding `Cc1nn2c(c1-c1ccccc1)N=C(c1ccco1)CC2c1ccccc1` (stereo not given), the inhibition was 3.95% (inactive).

In the case of `O=C(NC1CC2CCCC(C1)N2C(=O)N1CCCCC1)C1CCCCC1` (stereo not given), the inhibition is 0.87% (inactive).

Turning to `O=C1CCC(=O)N1c1ccc(NCCc2ccccc2F)c([N+](=O)[O-])c1`, the inhibition was 4.81% (inactive).

`CC/C(C)=N/Nc1nc2sc3c(c2c(=O)[nH]1)CC(C)(C)OC3`: the inhibition was 67.3% (active).

Consider `COc1ccc(CN2CCn3ncc(C(=O)Nc4ccc(Cl)cc4Cl)c3C2=O)cc1`, for which the inhibition is 2.02% (inactive).

`CN(C)C(=O)CSc1n[nH]c(-c2ccco2)n1`: the inhibition was 1.16% (inactive).

`CN(CCO)S(=O)(=O)c1ccc2c(c1)C(=O)c1cc(S(=O)(=O)N(C)CCO)ccc1-2`: the inhibition was 1.55% (inactive).

As for `CCOC(=O)c1cc2c(=O)n3ccccc3nc2n(CC(C)C)c1=NC(=O)c1c(-c2c(F)cccc2Cl)noc1C`, the inhibition is 3.3% (inactive).

As to `CC1(C)Cc2c(C#N)c(SCc3nc4ccccc4[nH]3)nc(N3CCOCC3)c2CO1`, the inhibition was 6.67% (inactive).

As to `Clc1ccccc1CSc1nnc(-c2ccco2)c(-c2ccco2)n1`, the inhibition was 37% (active).

`Cn1c(C(=O)N2CCCC(C(=O)NCc3ccccc3)C2)cc2sccc21` (stereo not given): the inhibition is 3.21% (inactive).

Regarding `CCN(CC)c1ccc2oc(=O)c(C)nc2c1`, the inhibition was 31.2% (active).

For the molecule `COc1ccccc1N1CCN(c2nc(C)cc(=O)[nH]2)CC1`, the inhibition is 1.46% (inactive).

With `CCOc1ccc(C2C3=C(CCCC3=O)N(CC(=O)O)C3=C2C(=O)CCC3)cc1`, the inhibition is 6.72% (inactive).

On to `COCCn1c(N)c(NCc2ccccc2)c(=O)[nH]c1=O`, for which the inhibition was 64.6% (active).

For `COc1ccc(NC(=O)CN(C)C(=O)c2cc(-c3ccc(C)o3)nc3ccccc23)cc1`, the inhibition is 1.46% (inactive).

Take `COc1ccccc1-n1cnc2cc(NS(=O)(=O)c3ccccc3)ccc21`: the inhibition was 2.73% (inactive).

With `Cc1ccccc1CSCCNC(=O)c1ccc(Cl)c(S(=O)(=O)N2CCOCC2)c1`, the inhibition was 3% (inactive).

For the molecule `O=C(c1ccc(Cl)cc1)N1N=C(c2ccccn2)CC1(O)C(F)(F)F` (stereo not given), the inhibition was -13% (inactive).

On to `CC1=C(C(=O)N(C)C)C(c2ccccc2OC(F)F)NC(=O)N1` (stereo not given), for which the inhibition is 3.23% (inactive).

Consider `COc1ccc(Nc2ccc([N+](=O)[O-])cn2)cn1`, for which the inhibition was 47.6% (active).

`O=C(NCc1cc(C(F)(F)F)cc(C(F)(F)F)c1)C1CC(c2cccc(F)c2)=NO1` (stereo not given): the inhibition was 1.88% (inactive).

Regarding `O=c1c2ccccc2nnn1CSc1nc2sc3c(c2c(=O)n1CC1CCCO1)CCC3` (stereo not given), the inhibition was -0.57% (inactive).

`CCN(CC)CCNc1nc(-c2ccc(OC(F)F)cc2)c(C)s1`: the inhibition is 4.61% (inactive).

Turning to `Cc1cc(NC(=O)CSc2nc3c(cc2C#N)CCCCC3)no1`, the inhibition is 0.61% (inactive).

In the case of `CCN(c1ccccc1)S(=O)(=O)c1ccc(OCC(=O)N2CCCC2)cc1`, the inhibition is 3.8% (inactive).

`O=[N+]([O-])c1c(NCCO)cc(Sc2nc3ccccc3s2)c2nonc12`: the inhibition was 38.8% (active).

Take `CC1CCN(C(=O)COC(=O)c2cc(=O)[nH]c3ccccc23)CC1`: the inhibition was 2.08% (inactive).

`Cc1oc2c(c1C(=O)N1CCOCC1)C(=O)c1ccccc1C2=O`: the inhibition was -1.81% (inactive).

In the case of `Cc1ccc(S(=O)(=O)Nc2nc3ccccc3nc2N2CCc3ccccc3C2)cc1`, the inhibition was 6.46% (inactive).

On to `CCCCOP(=O)(c1ccc(N(C)C)cc1)C(O)c1cc(OC)ccc1OC` (stereo not given), for which the inhibition is 5.82% (inactive).

For `C1=C(N2CCOCC2)/C(=C/c2nc3ccccc3[nH]2)CC1`, the inhibition is 88.2% (active).

`COc1ccc(CNC(=O)C2CCN(S(=O)(=O)c3ccc(SC)cc3)CC2)cc1`: the inhibition is 9.54% (inactive).

Regarding `COc1ccc(CNc2nc3c(c(=O)[nH]c(=O)n3C)n2Cc2ccccc2)cc1`, the inhibition was 2.21% (inactive).

On to `O=C1CCC(=O)N(O)CCCCCNC(=O)CCC(=O)N(O)CCCCCNC(=O)CCC(=O)N(O)CCCCCN1`, for which the inhibition is 6.42% (inactive).

With `N#Cc1c(N2CCCCC2)nc(N)c2c(N)nc(SCC(=O)O)cc12`, the inhibition was 34.7% (active).

Consider `NC(=O)CC(NC(=O)Cc1cccc2ccccc12)c1ccc(NCc2cc(F)ccc2F)c([N+](=O)[O-])c1` (stereo not given), for which the inhibition was -3.93% (inactive).

`CC[N+](C)(CC)CCC[n+]1c(-c2ccccc2)c2cc(N)ccc2c2ccc(N)cc21`: the inhibition was 123% (active).

In the case of `CSc1c(SCc2ccccc2)cnn(Cc2ccccc2)c1=O`, the inhibition is 145% (active).

For `CN(C)/C=C1/Nc2ccccc2C1=O`, the inhibition is 18.7% (inactive).

As to `CCOC(=O)c1c(N)sc(C(C)=O)c1C`, the inhibition is 4.34% (inactive).

`NC(=O)c1ccc(Nc2ccc3c(c2)CCC3)c([N+](=O)[O-])c1`: the inhibition is 2.16% (inactive).

Consider `CCCCCCNS(=O)(=O)c1ccccc1Br`, for which the inhibition was -2.11% (inactive).

Regarding `CCC1CCCCN1C(=O)CSc1nc2c(c(=O)n1C)SC(C)C2` (stereo not given), the inhibition was 2.98% (inactive).

With `O=C1COc2ccc(C(=O)CSc3ccc(Br)cc3)cc2N1`, the inhibition was 1.67% (inactive).

`Cc1coc(C)c1C(=O)CC1(O)C(=O)N(C)c2ccc(Cl)cc21` (stereo not given): the inhibition is 3.68% (inactive).

With `Cc1ccc(SCC(=O)NNC(=O)c2ccc(S(C)(=O)=O)cc2)cc1`, the inhibition was 1.39% (inactive).

For `CCOc1ccc(N2CC(C(=O)NCCN3C(=O)S/C(=C\c4cccnc4)C3=O)CC2=O)cc1` (stereo not given), the inhibition is -5.5% (inactive).

As to `CCOc1cc(NC(=S)NCCCOC)c(OCC)cc1NC(=O)c1ccco1`, the inhibition is 1.13% (inactive).

For the molecule `O=C(CNC(=O)c1ccc(F)cc1)c1ccccc1`, the inhibition was -1.14% (inactive).

For the molecule `O=C(c1cccs1)n1nc(NCc2ccccc2)nc1NCc1ccccc1`, the inhibition is -2.31% (inactive).

As to `O=C(N1CCCCC1)N1CCN(C(=O)N2CCCCC2)CC1`, the inhibition is 6.91% (inactive).

As for `Cc1ccc(CS(=O)(=O)CCC(=O)NCc2ccc(F)cc2)cc1`, the inhibition is -0.6% (inactive).

For `Cn1nccc1/C=N\NC(=O)c1ccc(Cl)cc1`, the inhibition was 7.38% (inactive).

As to `O=C(NCc1ccccn1)Nc1ccc(Cl)cc1`, the inhibition is 1.5% (inactive).

Take `Oc1ccc(C2Nc3cccc4cccc(c34)N2)cc1`: the inhibition was 15.2% (inactive).

As to `COc1ccc(CNC(=O)c2cc3c(=O)n4ccccc4nc3n(CC3CCCO3)c2=N)cc1` (stereo not given), the inhibition was 8.61% (inactive).

With `Cc1cc([N+](=O)[O-])ccc1NCc1cccc([N+](=O)[O-])c1`, the inhibition is 3.28% (inactive).

In the case of `CCOc1ccc(C2=CC(c3ccccc3)n3ncnc3N2)cc1` (stereo not given), the inhibition was 14.6% (inactive).

For `CCOc1nc(OCC)nc(-n2cc(-c3ccccc3)nn2)n1`, the inhibition was 6.35% (inactive).

`COC(=O)CCCC1=CC2=CC(=O)C(C)(OC(=O)c3cccs3)C(=O)C2=CN1c1cccc(C#N)c1` (stereo not given): the inhibition was 35.7% (active).

For `O=C(NCCc1ccc(C(F)(F)F)cc1)c1ccc2c(c1)OCO2`, the inhibition is 2.41% (inactive).

Take `Cc1cc2occ(CC(=O)NNC(=O)c3ccccc3F)c2cc1C`: the inhibition was 0.46% (inactive).

In the case of `O=C(NC1CCCCC1)N1CCc2[nH]c3ccccc3c2C1`, the inhibition was 16.5% (inactive).

Turning to `Cc1ccc2nc(SCC(=O)N3CC(C)OC(C)C3)nc(=O)n2c1` (stereo not given), the inhibition was 5.27% (inactive).

With `Fc1ccc(CNc2nc3ccccc3n3nnnc23)cc1`, the inhibition was 49% (active).

As to `N#C/C(=C(/O)COC(=O)COc1ccc(Cl)cc1)c1nc2ccccc2[nH]1`, the inhibition was -9.4% (inactive).

With `O=C1c2ccccc2-c2ncnc3c(N4CCOCC4)cc(N4CCOCC4)c1c23`, the inhibition was 48.5% (active).

Regarding `Cc1cccc(Nc2nc(NCCO)nc(N3CCCC3)n2)c1`, the inhibition is -0.55% (inactive).

For the molecule `CCCn1c(C2CCCN2c2nc(-c3ccc(C)cc3)cs2)nc2cc(Cl)c(N3CCCCC3)cc21` (stereo not given), the inhibition is 76.7% (active).

For `C[N+](C)(CCCCCC[N+](C)(C)CCCN1C(=O)c2cccc3cccc(c23)C1=O)CCCN1C(=O)c2cccc3cccc(c23)C1=O`, the inhibition is 1.22% (inactive).

With `Cc1cccc(C)c1NC(=O)CN(C)C(=O)CCC(=O)c1ccccc1`, the inhibition was 7.72% (inactive).

Consider `Cc1cc2oc3ccc(NCCC4CCCN4C)cc3c(=O)c2cc1C` (stereo not given), for which the inhibition is 40.9% (active).

`COc1c(O)ccc2c1CN1CCc3cc4c(cc3C1C2)OCO4` (stereo not given): the inhibition was 33.7% (active).

As to `Cc1ccc(CNC(=O)CC(NC(=O)c2ccccc2)c2ccccc2)cc1` (stereo not given), the inhibition was -7.73% (inactive).

For the molecule `Nc1nc(NCC(=O)O)nc(N2CCCCCC2)c1[N+](=O)[O-]`, the inhibition was -0.96% (inactive).

On to `O=C(NCCc1ccccc1)C1CCN(S(=O)(=O)c2ccc(Br)s2)CC1`, for which the inhibition is 2.98% (inactive).

Regarding `Cc1ccc(S(=O)(=O)N(C)C)cc1NC(=O)c1n[nH]c(=O)c2ccccc12`, the inhibition is -2.28% (inactive).

In the case of `Cc1ccc(S(=O)(=O)CC(=O)NC(C)c2ccccc2)cc1` (stereo not given), the inhibition is -0.31% (inactive).

For `COC(=O)C1=C(O)/C(=C/c2ccc(OCC(=O)Nc3ccccc3)cc2)N=C1C`, the inhibition is 0.76% (inactive).

For the molecule `COc1cc(/C=C/C2=CC(C)(C)NC(=S)N2)cc(OC)c1OC`, the inhibition is -3.53% (inactive).

`COc1ccc(OC)c(CCNC(=O)CCn2ccc3cc(S(=O)(=O)N4CCCC4)ccc32)c1`: the inhibition is 0.09% (inactive).

Source of the values: PubChem BioAssay AID2129 (The Scripps Research Institute Molecular Screening Center, 2009).
